Screening data as filed in PubChem BioAssay.
Pf Dd2 inh: inhibitors of Plasmodium falciparum Dd2 growth. P. falciparum Dd2 growth, SYBR Green, 72 h. Potency, µM (series often up to 28.9 µM), most hits filed as inhibitors. 120,000 tested, 4.3% active. AID 1347417; active = well fitted inhibition curve with a large enough effect; also: nearly all actives have a fitted effect of over 65% in size
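Infected erythrocytes (Dd2, 0.3% parasitemia, 2.5% hematocrit final) are added to compound in RPMI-1640/Albumax II medium, grown 72 h at 37C in low oxygen, then lysed with saponin/Triton-X containing SYBR Green and read by fluorescence.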
Numbers stand for hits; n = inactive; [ ] = another dose, or the depositor's remark. The sample as a whole holds a higher share of hits than the screen did.

SMILES	Pf Dd2 inh
COc1ccc(C2Cn3nnc(C(=O)NC4CCCCCCC4)c3CO2)cc1 (centres undefined)	8.91µM
COc1ccc(-n2cc(C(=O)NCCc3ccc(C)cc3)c3ccccc3c2=O)cc1	n
COC(=O)[C@@H]1Cc2c([nH]c3ccccc23)[C@@H]2C[C@@H](NCCNC(C)=O)C[C@@H](c3ccc(F)c(F)c3)N12	n
Cc1cn2nnc(C(=O)NCc3ccco3)c2c(=O)[nH]1	n
CN(C)C(=O)N1CCN(c2cc(Cl)ncn2)C(=O)C1	n
CN1C(=O)[C@@H]2C[C@@H](CN2CC2CC2)Oc2ccccc21	n
CC(C)c1nc2c(c(-c3ccc(O)cc3)n1)CN(Cc1cccnc1)CC2	n
CCNC(=O)N1CCc2nc(N3CCN(C)CC3)sc2C1	n
O=C(Cn1c(=O)n(Cc2ccc(C(=O)NCc3ccccc3Cl)cc2)c(=O)c2ccccc21)Nc1ccc(F)c(Cl)c1	10µM
COc1ccc(NC(=O)c2c(NCc3ccc(C)o3)sc3c2CCC(C)C3)cc1 (centres undefined)	8.91µM
Cc1nc(N2CCCC2)c2c(C(=O)N3CCN(c4ccccc4)CC3)c(C)oc2n1	n
CCc1ccc(Nc2ncnc3sc4c(c23)CCCC4)cc1	n
COc1ccc(-c2cc(C[C@H]3CNCC[C@H]3CC(=O)NCc3cccnc3)no2)cc1	n
O=C1CC(c2ccccc2)N(C(=O)C2CCCCC2)CCCCCCN1 (centres undefined)	n
Cc1nnc2ccc(NCc3ccccc3F)nn12	n
Cc1ccc(S(=O)(=O)N2CCC(CC(=O)NCc3ccccc3)C2)c(C)c1 (centres undefined)	n
COc1ccc(C(=O)N2CCCN(C)c3ccccc32)c(C)c1	n
Cc1ccc(CSc2nc(-c3ccccc3C)nc3c2Cc2c(CO)cnc(C)c2O3)cc1	5µM
Cc1ccccc1C(=O)N1CCC(N2CCCCCC2=O)CC1	n
COCCC(=O)N[C@@H]1CN(Cc2ccccn2)C[C@H]1CN(C)C	n
CC(C)CCNC(=O)C1CCN(C(=O)c2cc3sccc3n2Cc2ccc(Cl)cc2)CC1	13µM
COc1cccc([C@H]2CN(C(=O)Cc3cnc[nH]3)[C@@H]3C4CCN(CC4)[C@H]23)c1	n
O=C1NCCCCCCN(S(=O)(=O)c2ccccc2)[C@H]2CCCC[C@@H]12	n
O=C(O)c1cccc(-c2cnc3ccccc3c2)c1	n
O=C(c1ccc2c(c1)OCO2)N1CCC(N2Cc3cccn3C2=O)CC1	n
SMILES	Pf Dd2 inh
Cc1ccn2c(Nc3ccccc3C)c(-c3ccc(N4CCOCC4)cc3)nc2c1	6.3µM
O=C(c1cnccn1)N1CCC(c2nc(C3CCOCC3)no2)CC1	n
O=C1CCN(C(=O)C2COc3ccccc3O2)CCCOCCN1 (centres undefined)	n
COc1ccc(CCNC(=O)C2Cn3cccc3C(=O)N2CC(C)C)cc1OC (centres undefined)	n
Cc1ccc(NC(=O)Cn2c(C)cc3nc4n(c(=O)c32)CCCC4)c(Cl)c1	n
Cc1nc2ncccn2c1C(=O)N1C[C@H]2C(=O)NC[C@@]2(C(=O)O)C1	n
O=C(Nc1cccc(F)c1)N1CCC2(CC1)CC(N1CCOCC1)CCO2 (centres undefined)	n
COc1ccc(-c2cc(N3CCN(C(=O)c4ccc(C)nc4)CC3)n[nH]2)cc1	n
O=C(O)c1ccccc1C(=O)N1CC[C@H]2COC(=O)N2c2cc(F)ccc2C1	n
COc1ccc(CN2CC3(CCN(S(=O)(=O)Cc4ccccc4F)CC3)C2=O)cc1	n
COc1ccc(C)cc1NC(=O)[C@H]1CCC[C@H]1NC(=O)c1cnc(C)cn1	n
COc1ccc(CN2CCN(C3CCN(c4ccccc4)CC3)CC2CCO)cc1C (centres undefined)	11µM
CNC(=O)[C@@H]1C[C@H](Oc2ccccc2)CN1C(=O)COc1ccc(F)cc1	n
CCNC(=O)NC[C@@H]1C=C(C)[C@H](CC(=O)NCc2ccccn2)C[C@H]1C(C)C	n
NCCCC(=O)N1CCCCC1c1nnc2n1CCNC2 (centres undefined)	n
Cc1oc2c(c1C(=O)NCCc1ccncc1)CN(C)CC2	n
O=C1CC(c2ccccc2)N(Cc2ccc3[nH]ccc3c2)CCCCCN1 (centres undefined)	7.9µM
Cc1ccc(CNC(=O)N2CCCCCCN(C)C(=O)[C@@H]3CCC[C@@H]32)cc1	n
CCOc1ccccc1NC(=O)Cn1c(-c2ccc(Cl)cc2)nc(C)c(CCO)c1=O	n
COc1cccc(C(=O)N2CCOC[C@H](Oc3cccnc3)C2)c1	n
CCOc1ccccc1NC(=O)c1c(NCc2sccc2C)sc2c1CCC(C)C2 (centres undefined)	5.6µM
O[C@@H]1C[C@@H](c2nc(-c3ccc4c(c3)OCO4)no2)N(Cc2ccccc2)C1	n
CCc1ccc(C2=C(C)C(N3CCC(C(=O)NCc4ccccc4)CC3)=NS2(=O)=O)cc1	n
COc1ccc(CN2CCc3oc(C)c(C(=O)NC4CCN(C)CC4)c3C2)cc1	10µM
CCCN1CCC2(CCN(C(=O)c3ccccc3F)CC2)Oc2ccccc21	n
SMILES	Pf Dd2 inh
COc1ccc2[nH]c3c(c2c1)CCNC31CCN(C(=O)COc2ccc(F)cc2)CC1	n
CCOC(=O)C1=C(CNCc2ccc(Cl)cc2)NC(=O)NC1c1ccccc1 (centres undefined)	n
CC1(C)C(=O)N(CC2CCOCC2)[C@H]2CN(Cc3cccc(OC(F)(F)F)c3)C[C@H]2[S+]1(=O)[O-]	n
CCOc1ccc2c(n1)CCN(C(=O)c1ccn(CC)n1)C2	n
Cc1cc(C)cc(NC(=O)N(C)CC2CCOCC2)c1	n
CC(=O)Nc1ccc2nc(SCCOc3ccccc3Cl)sc2c1	n
Oc1ccccc1CN1CCNc2cnc(OCc3cccnc3)cc2C1	n
COCC1CCCCN1C(=O)c1ccc2oc(CCc3ccccc3)nc2c1 (centres undefined)	n
COc1ccc(-c2cc(N3CCCN(C(=O)c4ccc(C)nc4)CC3)n[nH]2)cc1	n
O=C(CCc1ccnc(N2CCCC2)c1)NCc1ccc(F)c(Cl)c1	3.2µM
O=C(C[C@@H]1C[C@H]2O[C@H](CNC3CCOCC3)[C@@H](O)[C@H]2O1)N1CCOCC1	n
O=C(CCC1CCCN(Cc2cccn2-c2ccccn2)C1)Nc1ccccc1F (centres undefined)	7.9µM
Cc1cc(CC(C)NC(=O)Cc2c(C)[nH]c3ccccc23)n[nH]1 (centres undefined)	n
CCc1cccc(C)c1NC(=O)C1CCN(S(=O)(=O)c2cccc3nonc23)CC1	n
O=C(c1cccc(O)c1)N1CCCC(CCc2cccc(C(F)(F)F)c2)C1 (centres undefined)	n
COC(=O)c1ccccc1NC(=O)O[C@@H]1CO[C@H]2[C@@H]1OC[C@@H]2Nc1nccc(-c2ccc(N(C)C)cc2)n1	5µM
O=C(Cc1ccc(C(F)(F)F)cc1)N1CC(COc2ccccc2)C2(C1)CN(C(=O)c1cn[nH]c1)C2 (centres undefined)	n
COc1ccc(N2CCN(CCCNC(=O)Cn3c(-c4cccs4)cc4ccccc43)CC2)cc1	11µM
CCc1ncc(C(=O)N(C)C2CCN(Cc3ccccc3)C2)cn1 (centres undefined)	n
O=C(N[C@H]1CO[C@H]2[C@@H]1OC[C@@H]2n1nnnc1-c1ccccc1)C1CC1	n
